# Inconclusive results are not listed. A call without a number means that no potency is given here. Active and inactive are the calls of the source. Calls come from the whole dose curve; as a rule, active = well fitted inhibition curve with a large enough effect; inconclusive = small, poorly fitted or top-dose-only effect, or effect the other way; inactive = flat fitted curve, though single readings scatter.
# Biological target: Lysosomal acid glucosylceramidase (Homo sapiens) (UniProt P04062)
# Experiment: qHTS Assay for Inhibitors and Activators of N370S glucocerebrosidase as a Potential Chaperone Treatment of Gaucher Disease: Purified N370S Glucocerebrosidase Cleavage of Glucosylceramide
# Details: purified N370S GCase; series mostly up to 77.6 µM
# Source text: NIH Chemical Genomics Center [NCGC]
# NIH Molecular Libraries Probe Production Centers Network [MLPCN]
# Assay Submitter (PI): Wei Zheng
# Glucocerebrosidase (GC) catalyzes the hydrolysis of beta-glucocerebroside to glucose and ceramide in lysosomes. Mutations in the glucocerebrosidase gene result in Gaucher disease, an autosomal recessive lysosomal storage disorder. Many of the mutations encountered in patients with Gaucher disease are missense alterations that may cause misfolding, decreased stability and/or mistrafficking of this lysosomal protein. […] These inhibitors include iminosugar analogs and three non-iminosugar inhibitors identified from a previous HTS of 62,000 compounds with the wild type recombinant enzyme. However, the enhancement of enzyme activity by the chaperone action of an enzyme inhibitor must be balanced against the direct inhibition of the enzyme. An enzyme activator could also function as a chaperone by binding to the enzyme and helping to correct its misfolding and mistrafficking. While activators for GC have not yet been identified, they may have better therapeutic potential than inhibitors. Therefore the discovery and development of chemical activators may provide a new strategy for the chaperone therapy.
# We have optimized a new assay using N370S mutant GC derived from the spleen of a Gaucher patient. […] In addition, the MLPCN compound library has expanded, which increases the chance of finding new and better probes.
# This assay characterizes compound activity using purified, mutant enzyme cleavage of the native substrate for the enzyme instead of mutant enzyme from tissue homogenate. Compound activity differences may be due to the absence of endogenous cofactors found in tissue homogenate as well as inherent differences in enzyme stability and catalytic activity using the difference substrates.
# NCGC Assay Protocol Summary:
# This is an enzyme assay using glucosylceramide from soy (Avanti Polar Lipids Catalog #: 131304P) as the substrate and recombinant human glucocerebrosidase as the enzyme preparation. Upon hydrolysis of the substrate, the glucose product can be detected using the Amplex Red Glucose Oxidase Assay Kit (Invitrogen catalog #: A22189). The product of this reaction can be read with a fluorescence plate reader with an excitation at 573 nm and an emission at 610 nm. Data were normalized to the controls for basal activity (without enzyme) and 100% activity (with enzyme). The AC50 values were determined from concentration-response data modeled with the standard Hill equation.
# Assay buffer for enzyme reaction: 50 mM citric acid (titrated with potassium phosphate to pH 5.9), 0.01% Tween-20 (pH 5.9 is an optimal condition for this enzyme assay)
# Assay buffer for Amplex Red reaction: Tris-HCl, pH 7.5
# 1536-well assay protocol for the glucocerebrosidase assay:
# (1) Add 2 ul/well glucocerebrosidase enzyme solution (5 nM final)
# (2) Add 23 nL compounds in DMSO solution. The final titration was 0.7 nM to 77 uM.
# (3) Add 1 ul of glucosylceramide solution (50 uM final)
# (4) Incubate at 37C for 40 min
# (5) Add 2 ul tris-HCl buffer with Amplex Red reagents
# (6) Incubate 45 min at room temperature.
# (7) Detect the assay plate in a ViewLux plate reader (PerkinElmer) with Ex=573 nm and Em=610nm.
# Keywords: Glucocerebrosidase, beta-glucosidase, Gaucher Disease, pharmacological chaperone, chaperone therapy, high throughput screening, glucocerebrosidase inhibitor, MLSMR, MLSCN, NIH Roadmap, qHTS and NCGC
# Sequence of Lysosomal acid glucosylceramidase (Homo sapiens) (P04062 whole entry N409S): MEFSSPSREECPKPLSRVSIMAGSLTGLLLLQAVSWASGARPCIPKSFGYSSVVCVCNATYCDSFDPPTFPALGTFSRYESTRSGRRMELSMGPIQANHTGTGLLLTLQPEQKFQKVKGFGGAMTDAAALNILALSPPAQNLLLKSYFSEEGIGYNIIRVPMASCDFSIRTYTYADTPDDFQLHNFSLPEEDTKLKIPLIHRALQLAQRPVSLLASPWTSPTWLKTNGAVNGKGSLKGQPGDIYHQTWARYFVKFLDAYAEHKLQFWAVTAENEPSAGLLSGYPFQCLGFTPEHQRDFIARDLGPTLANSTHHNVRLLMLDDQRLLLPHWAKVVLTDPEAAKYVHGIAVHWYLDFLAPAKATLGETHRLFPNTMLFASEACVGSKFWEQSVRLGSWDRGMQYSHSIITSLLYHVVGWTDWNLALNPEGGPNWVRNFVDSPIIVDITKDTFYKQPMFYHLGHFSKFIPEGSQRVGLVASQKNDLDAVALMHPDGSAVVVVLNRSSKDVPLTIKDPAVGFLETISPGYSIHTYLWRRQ
row,SMILES,Potency
1,O=S(=O)(Cc1ccccc1)N1CCN(c2nc(-c3cccs3)nc3ccccc23)CC1,inactive
2,O=S(=O)(c1ccccc1)N1CCN(c2nc(-c3ccc(F)cc3)nc3cc(Cl)ccc23)CC1,inactive
3,O=C(c1ccc2c(c1)OCCO2)N1CCN(c2nc(-c3cccs3)nc3ccccc23)CC1,inactive
4,O=C(COc1ccccc1C(=O)c1cnn(-c2ccccc2)c1)Nc1ccccc1,inactive
5,CC1(C)CC(=O)C2=C(C1)c1c(ccc3ccccc13)NC2c1ccc(Br)o1 (stereo not given),inactive
6,COc1ccc(-c2nc(N3CCN(S(=O)(=O)c4ccc(C)cc4)CC3)c3ccccc3n2)cc1,inactive
7,O=S(=O)(c1ccc(Cl)cc1)N1CCN(c2nc(-c3ccc(Cl)cc3)nc3ccccc23)CC1,inactive
8,O=S(=O)(c1ccc(Cl)cc1)N1CCN(c2nc(-c3cccc(Br)c3)nc3ccccc23)CC1,inactive
9,COc1ccccc1NC(=O)COc1ccccc1C(=O)Nc1ccccc1,inactive
10,COc1ccc(-c2nc(N3CCN(S(=O)(=O)c4ccc(F)cc4)CC3)c3ccccc3n2)cc1,inactive
11,COc1cccc(S(=O)(=O)N2CCN(c3nc(-c4cccs4)nc4ccccc34)CC2)c1,inactive
12,CC(C)(C)c1ccc(S(=O)(=O)N2CCN(c3nc(-c4cccs4)nc4ccccc34)CC2)cc1,inactive
13,CCc1ccc(NC(=O)c2cnn3c(C(F)F)cc(C)nc23)cc1,inactive
14,Cc1cc(C)cc(N(CC(=O)NC2CCCCCC2)S(=O)(=O)c2c(C)[nH]c(=O)[nH]c2=O)c1,14.1 µM (active)
15,COc1ccc(S(=O)(=O)N2CCN(c3nc(-c4cccs4)nc4ccccc34)CC2)cc1,inactive
16,CCC(=O)OCCNc1nc(-c2ccccc2)nc2ccccc12,inactive
17,c1csc(-c2nc(NCC3CCCO3)c3ccccc3n2)c1 (stereo not given),inactive
18,COc1cccc(CN(C)c2nc(-c3cccs3)nc3ccccc23)c1,inactive
19,CCC(C)c1ccc(NC(=O)c2cnn3c(C(F)F)cc(C)nc23)cc1 (stereo not given),inactive
20,O=S(=O)(c1ccc(Cl)cc1)N1CCN(c2nc(-c3cccs3)nc3ccccc23)CC1,inactive

row,SMILES,Potency
1,Cc1cccc(/C=N/NC(=O)NC23CC4CC(CC(C4)C2)C3)n1,inactive
2,O=C(Nc1cc(Br)ccc1O)c1cnn2c(C(F)F)cc(C3CC3)nc12,inactive
3,O=S(=O)(c1ccc2c(c1)OCCO2)N1CCN(c2nc(-c3cccs3)nc3ccccc23)CC1,inactive
4,CCCNC(=O)COC(=O)c1ccccc1OCC(=O)Nc1ccc(Br)cc1,inactive
5,COc1ccccc1C(=O)COC(=O)c1ccccc1OCC(=O)Nc1ccc(SC(F)F)cc1,inactive
6,COc1cc(OC)c2c(N)c(C#N)c(C(F)(F)C(F)(F)F)nc2c1,inactive
7,O=C(CSc1nccc(-c2cccs2)n1)Nc1cccc(Cl)c1,inactive
8,O=S(=O)(c1cccc(C(F)(F)F)c1)N1CCN(c2nc(-c3cccs3)nc3cc(Cl)ccc23)CC1,inactive
9,NS(=O)(=O)c1ccc(S(=O)(=O)N2CCN(c3nc(-c4cccs4)nc4ccccc34)CC2)cc1,inactive
10,Cc1ccc(-c2nc(N3CCN(S(=O)(=O)c4ccc(F)cc4)CC3)c3ccc(Cl)cc3n2)cc1,inactive
11,Cc1ccc(NC(=O)COc2ccccc2C(=O)Nc2ccccc2)cc1Cl,inactive
12,Cc1ccccc1S(=O)(=O)N1CCN(c2nc(-c3cccs3)nc3ccccc23)CC1,inactive
13,O=C(Nc1cnn(Cc2ccc(F)cc2)c1)c1cnn2c(C(F)F)cc(-c3ccccc3)nc12,inactive
14,O=S(=O)(c1ccc(Cl)cc1)N1CCN(c2nc(Nc3cc(Cl)ccc3O)nc3ccccc23)CC1,14.1 µM (active)
15,S=C(NCCCc1cnc[nH]1)NCCCN(Cc1ccc(Cl)c(Cl)c1)c1ccc(Br)cn1,44.7 µM (active)
16,N=c1c2c(-c3ccccc3)c(-c3ccccc3)n(Cc3ccco3)c2ncn1CCCn1ccnc1,inactive
17,Cc1cc(C)cc(N(CC(=O)NC2CCC(C)CC2)S(=O)(=O)c2c(C)[nH]c(=O)[nH]c2=O)c1 (stereo not given),35.5 µM (active)
18,O=S(=O)(c1ccccc1C(F)(F)F)N1CCN(c2nc(-c3cccs3)nc3ccccc23)CC1,inactive
19,CSc1ccc(NC(=O)Nc2cc(C)ccn2)cc1,inactive
20,N#Cc1ccc(S(=O)(=O)N2CCN(c3nc(-c4cccs4)nc4ccccc34)CC2)cc1,inactive
